# ChEMBL document CHEMBL3988442, “University of Dundee, Small-Polar-MMV Screening Library” (2021)
# For part of these data: Results with a measured potency or affinity are listed apart.
# Key:
# Set-up in all cases: scale not given: direction of the effect not stated beside the values
# [1] = target: Protein translocase subunit SecA (Escherichia coli (strain K12)) (UniProt P10408); assay: Assay to Identify E. coli SecA ATPase Inhibitors; assay type: functional; conditions: 30 µM
# [2] = target: T1, Ubiquitin-activating enzyme e1, putative (Leishmania donovani (strain BPK282A1)) (UniProt E9BSI1); assay: Leishmania donovani Ubiquitin Activating Enzyme (LdE1); assay type: functional; conditions: 30 µM
# T1 sequence (whole entry): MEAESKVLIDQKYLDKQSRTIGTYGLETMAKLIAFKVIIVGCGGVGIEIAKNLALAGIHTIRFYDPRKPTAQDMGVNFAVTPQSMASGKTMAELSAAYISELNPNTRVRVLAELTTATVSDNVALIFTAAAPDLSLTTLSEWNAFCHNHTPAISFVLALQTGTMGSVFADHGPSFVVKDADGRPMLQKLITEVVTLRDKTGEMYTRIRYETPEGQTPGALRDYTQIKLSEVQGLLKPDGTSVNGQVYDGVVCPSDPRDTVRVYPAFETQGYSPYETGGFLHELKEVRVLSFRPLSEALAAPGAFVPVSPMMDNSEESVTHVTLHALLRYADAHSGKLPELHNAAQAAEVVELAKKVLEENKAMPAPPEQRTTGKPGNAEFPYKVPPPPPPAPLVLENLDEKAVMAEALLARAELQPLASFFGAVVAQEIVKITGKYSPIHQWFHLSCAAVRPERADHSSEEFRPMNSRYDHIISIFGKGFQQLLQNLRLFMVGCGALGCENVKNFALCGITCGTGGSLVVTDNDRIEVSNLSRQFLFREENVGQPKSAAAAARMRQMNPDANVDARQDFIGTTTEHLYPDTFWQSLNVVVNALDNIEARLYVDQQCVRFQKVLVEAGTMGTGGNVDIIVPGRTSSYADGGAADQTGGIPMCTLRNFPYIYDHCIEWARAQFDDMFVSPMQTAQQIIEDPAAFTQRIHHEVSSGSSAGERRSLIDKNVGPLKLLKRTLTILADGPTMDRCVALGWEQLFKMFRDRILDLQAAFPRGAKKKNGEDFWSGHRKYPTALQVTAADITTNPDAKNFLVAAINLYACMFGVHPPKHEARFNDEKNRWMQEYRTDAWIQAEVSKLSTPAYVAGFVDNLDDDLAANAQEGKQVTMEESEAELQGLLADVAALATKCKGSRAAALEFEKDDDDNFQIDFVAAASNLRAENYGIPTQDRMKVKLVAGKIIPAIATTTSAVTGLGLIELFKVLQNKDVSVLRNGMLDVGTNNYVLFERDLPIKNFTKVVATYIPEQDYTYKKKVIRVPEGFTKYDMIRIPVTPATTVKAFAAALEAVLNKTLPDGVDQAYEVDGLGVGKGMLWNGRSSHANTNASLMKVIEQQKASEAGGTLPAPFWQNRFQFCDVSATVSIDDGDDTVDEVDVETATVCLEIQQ
# [3] = target: AMP-activated protein kinase, AMPK (Homo sapiens) (UniProt P54646+O43741+P54619+Q9UGJ0+Q9Y478+Q13131+Q9UGI9); assay: AMP-dependent Kinase enzyme assay. An in vitro enzyme assay that detects ADP turnover that is directly proportional to AMPK activity. This uses naive AMPK that is activated during the assay with MK-8722; assay type: functional; conditions: 30 µM
# [4] = target: Sialic acid-binding Ig-like lectin 9 (Homo sapiens) (UniProt Q9Y336); assay: Hs-Siglec9 ALPHAscreen SOP 20170721; conditions: 10 µM
# Chain of Sialic acid-binding Ig-like lectin 9 (Homo sapiens) (Q9Y336 whole entry): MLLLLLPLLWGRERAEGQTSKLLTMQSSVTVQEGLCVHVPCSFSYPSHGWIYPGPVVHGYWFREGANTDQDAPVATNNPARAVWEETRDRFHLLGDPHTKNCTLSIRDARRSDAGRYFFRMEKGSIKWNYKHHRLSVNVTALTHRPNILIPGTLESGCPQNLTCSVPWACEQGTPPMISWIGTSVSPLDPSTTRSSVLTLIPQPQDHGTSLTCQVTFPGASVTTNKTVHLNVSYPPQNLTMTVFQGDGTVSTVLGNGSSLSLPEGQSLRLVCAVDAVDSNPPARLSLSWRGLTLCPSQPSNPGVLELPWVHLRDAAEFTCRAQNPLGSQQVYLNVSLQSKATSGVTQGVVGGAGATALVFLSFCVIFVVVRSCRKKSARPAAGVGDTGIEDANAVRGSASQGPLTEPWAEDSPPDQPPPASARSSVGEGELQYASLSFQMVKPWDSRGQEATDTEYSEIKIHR
# Trypanosoma cruzi = assay: Trypanosoma cruzi phosphomannomutase and mannose-1-phosphate guanylyltransferase assay; assay type: functional; conditions: 10 µM
# [5] = target: T2, Arginase-2, mitochondrial (Homo sapiens) (UniProt P78540); assay: in vitro enzyme assay to detect the production of urea directly proportional to the activity of Arginase II; assay type: functional; conditions: 33.3 µM; note: in the data most compounds retested in dose-response had high values
# T2 sequence (whole entry): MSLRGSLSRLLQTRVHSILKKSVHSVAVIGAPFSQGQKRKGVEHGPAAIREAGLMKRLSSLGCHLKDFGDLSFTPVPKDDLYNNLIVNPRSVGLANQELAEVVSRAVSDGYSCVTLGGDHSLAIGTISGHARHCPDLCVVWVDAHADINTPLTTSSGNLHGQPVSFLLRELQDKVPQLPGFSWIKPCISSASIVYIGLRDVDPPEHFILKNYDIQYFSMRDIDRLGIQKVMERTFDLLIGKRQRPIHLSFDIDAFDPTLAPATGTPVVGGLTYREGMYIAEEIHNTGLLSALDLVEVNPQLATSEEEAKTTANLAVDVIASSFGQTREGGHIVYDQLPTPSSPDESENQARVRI
# [6] = target: T3, Proteasome subunit beta (Trypanosoma cruzi) (UniProt O96673); assay: Trypanosoma cruzi proteasome chymotrypsin-like activity (TcProtChymo) assay.; note: in the data most compounds retested in dose-response had high values; assay type: functional; conditions: 9.37 µM
# T3 sequence (whole entry): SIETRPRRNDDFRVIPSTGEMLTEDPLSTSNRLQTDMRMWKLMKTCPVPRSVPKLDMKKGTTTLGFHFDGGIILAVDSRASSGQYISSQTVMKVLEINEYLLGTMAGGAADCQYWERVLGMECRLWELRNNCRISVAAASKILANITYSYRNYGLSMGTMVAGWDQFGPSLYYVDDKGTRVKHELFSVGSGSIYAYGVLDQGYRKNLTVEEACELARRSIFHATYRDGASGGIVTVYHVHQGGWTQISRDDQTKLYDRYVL
# Homo sapiens = species on record: Homo sapiens; assay: To identify inhibition of the IFN signalling (Jak-Stat) pathway via expression of an eGFP reporter gene under the control of an IFN-stimulated response element (ISRE) containing MxA promoter.; assay type: functional; conditions: 30 µM
# [7] = target: T4, Tyrosyl-tRNA synthetase, putative (Trypanosoma cruzi (strain CL Brener)) (UniProt Q4DSP6); assay: Trypanosoma cruzi tyrosyl tRNA synthetase (TcYRS) _High Tyrosine SOP; assay type: functional; conditions: 30 µM; note: in the data most compounds retested in dose-response had high values
# T4 sequence (whole entry): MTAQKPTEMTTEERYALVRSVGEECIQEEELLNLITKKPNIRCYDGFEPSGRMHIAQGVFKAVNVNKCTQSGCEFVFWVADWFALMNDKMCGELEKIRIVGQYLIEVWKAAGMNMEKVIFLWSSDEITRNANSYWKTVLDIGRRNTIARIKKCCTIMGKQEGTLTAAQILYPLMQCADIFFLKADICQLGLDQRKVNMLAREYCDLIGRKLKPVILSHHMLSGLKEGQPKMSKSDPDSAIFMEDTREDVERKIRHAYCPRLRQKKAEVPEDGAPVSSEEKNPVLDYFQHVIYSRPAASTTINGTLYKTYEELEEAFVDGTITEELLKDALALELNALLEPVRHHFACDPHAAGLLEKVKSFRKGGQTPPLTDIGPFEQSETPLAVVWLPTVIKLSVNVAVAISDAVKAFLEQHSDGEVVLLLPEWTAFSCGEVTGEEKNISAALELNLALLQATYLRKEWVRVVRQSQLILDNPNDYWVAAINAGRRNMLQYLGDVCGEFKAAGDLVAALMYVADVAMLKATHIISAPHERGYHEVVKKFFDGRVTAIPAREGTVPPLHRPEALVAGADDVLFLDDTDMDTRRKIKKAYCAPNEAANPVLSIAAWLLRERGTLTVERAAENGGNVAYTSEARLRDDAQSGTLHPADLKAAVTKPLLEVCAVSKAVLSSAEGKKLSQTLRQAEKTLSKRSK
# [8] = target: T4, Tyrosyl-tRNA synthetase, putative (Trypanosoma cruzi (strain CL Brener)); assay: Trypanosoma cruzi tyrosyl tRNA synthetase (TcYRS) SOP; assay type: functional; conditions: 30 µM
# [9] = target: Chromo domain-containing protein 1 (Saccharomyces cerevisiae (strain ATCC 204508 / S288c) (Baker's yeast)) (UniProt P32657); assay: ScCHD-1 Enzyme Inhibition Assay; assay type: functional; conditions: 30 µM; note: in the data most compounds retested in dose-response had high values
# Chain of Chromo domain-containing protein 1 (Saccharomyces cerevisiae (strain ATCC 204508 / S288c) (Baker's yeast)) (P32657 whole entry, the tested form may be a part): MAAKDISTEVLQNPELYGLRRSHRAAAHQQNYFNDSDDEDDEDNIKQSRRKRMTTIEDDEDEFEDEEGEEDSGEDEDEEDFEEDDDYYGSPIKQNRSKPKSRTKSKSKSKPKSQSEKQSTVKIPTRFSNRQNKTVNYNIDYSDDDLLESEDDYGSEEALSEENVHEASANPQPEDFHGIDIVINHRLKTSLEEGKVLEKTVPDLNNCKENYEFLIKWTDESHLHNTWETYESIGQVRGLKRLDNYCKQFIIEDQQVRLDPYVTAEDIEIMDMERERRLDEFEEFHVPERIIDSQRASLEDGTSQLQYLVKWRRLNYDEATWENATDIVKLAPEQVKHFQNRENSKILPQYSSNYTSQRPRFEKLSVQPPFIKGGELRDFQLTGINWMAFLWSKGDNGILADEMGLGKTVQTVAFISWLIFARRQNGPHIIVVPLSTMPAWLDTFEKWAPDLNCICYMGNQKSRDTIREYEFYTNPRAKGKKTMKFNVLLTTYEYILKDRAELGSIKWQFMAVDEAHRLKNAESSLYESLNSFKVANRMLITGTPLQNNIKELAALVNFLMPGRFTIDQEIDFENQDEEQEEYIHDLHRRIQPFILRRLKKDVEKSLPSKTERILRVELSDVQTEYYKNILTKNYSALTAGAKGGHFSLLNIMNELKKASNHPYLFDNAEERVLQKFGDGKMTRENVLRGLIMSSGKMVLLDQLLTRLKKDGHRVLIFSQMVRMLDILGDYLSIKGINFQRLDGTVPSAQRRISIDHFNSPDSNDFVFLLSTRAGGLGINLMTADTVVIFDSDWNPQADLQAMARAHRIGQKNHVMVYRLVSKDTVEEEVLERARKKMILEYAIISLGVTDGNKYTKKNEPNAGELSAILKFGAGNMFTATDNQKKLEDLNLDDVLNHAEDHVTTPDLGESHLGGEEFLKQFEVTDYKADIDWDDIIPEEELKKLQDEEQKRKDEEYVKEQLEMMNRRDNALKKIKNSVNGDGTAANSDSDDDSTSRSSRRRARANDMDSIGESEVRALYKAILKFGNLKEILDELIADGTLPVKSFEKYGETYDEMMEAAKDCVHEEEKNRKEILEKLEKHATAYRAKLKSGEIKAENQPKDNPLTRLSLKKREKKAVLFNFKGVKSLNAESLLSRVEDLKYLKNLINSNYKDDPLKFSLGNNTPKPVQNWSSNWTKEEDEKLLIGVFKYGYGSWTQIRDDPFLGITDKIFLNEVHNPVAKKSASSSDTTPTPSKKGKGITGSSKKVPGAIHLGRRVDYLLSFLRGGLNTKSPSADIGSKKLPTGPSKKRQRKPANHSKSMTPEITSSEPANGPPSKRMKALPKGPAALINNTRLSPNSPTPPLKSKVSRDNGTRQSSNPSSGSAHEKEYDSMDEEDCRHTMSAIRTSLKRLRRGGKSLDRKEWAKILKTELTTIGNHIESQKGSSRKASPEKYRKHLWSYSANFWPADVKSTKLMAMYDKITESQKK
# Chain of Protein translocase subunit SecA (Escherichia coli (strain K12)) (P10408 whole entry): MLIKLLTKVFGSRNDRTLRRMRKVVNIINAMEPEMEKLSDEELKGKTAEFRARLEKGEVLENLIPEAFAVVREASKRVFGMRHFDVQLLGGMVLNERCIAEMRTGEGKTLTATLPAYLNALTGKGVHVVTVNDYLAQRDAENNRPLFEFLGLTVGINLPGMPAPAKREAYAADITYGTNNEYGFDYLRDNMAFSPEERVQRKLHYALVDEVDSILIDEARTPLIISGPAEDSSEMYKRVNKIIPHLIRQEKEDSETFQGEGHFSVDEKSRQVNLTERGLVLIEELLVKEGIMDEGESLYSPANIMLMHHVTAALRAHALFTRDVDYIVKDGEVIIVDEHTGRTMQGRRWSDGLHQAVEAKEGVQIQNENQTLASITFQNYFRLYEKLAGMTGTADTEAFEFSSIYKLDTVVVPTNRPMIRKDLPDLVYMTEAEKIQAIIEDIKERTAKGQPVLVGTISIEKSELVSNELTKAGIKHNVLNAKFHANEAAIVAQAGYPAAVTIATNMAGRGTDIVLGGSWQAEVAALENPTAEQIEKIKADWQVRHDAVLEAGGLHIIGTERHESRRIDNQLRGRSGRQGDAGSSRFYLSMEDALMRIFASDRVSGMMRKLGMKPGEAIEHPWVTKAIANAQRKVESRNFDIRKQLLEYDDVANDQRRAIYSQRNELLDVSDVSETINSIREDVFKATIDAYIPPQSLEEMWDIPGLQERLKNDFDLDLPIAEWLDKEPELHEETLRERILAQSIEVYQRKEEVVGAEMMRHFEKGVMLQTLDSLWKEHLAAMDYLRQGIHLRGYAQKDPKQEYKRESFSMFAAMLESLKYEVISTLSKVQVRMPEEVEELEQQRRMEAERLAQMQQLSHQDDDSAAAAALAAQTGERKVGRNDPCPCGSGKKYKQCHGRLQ
SMILES,Percent Effect [1] [%],Percent Effect [2] [%],Percent Effect [3] [%],Percent Effect [4] [%],Percent Effect (Trypanosoma cruzi) [%],Percent Effect [5] [%],Percent Effect [6] [%],Percent Effect (Homo sapiens) [%],Percent Effect [7] [%],Percent Effect [8] [%],Percent Effect [9] [%]
CS(=O)(=O)NCc1cn2c(n1)CN(C(=O)c1ccc[nH]1)CC2,-5.06,10.7,14.2,2.3,-1.97,0.233,5.2,2.29,7.45,14.1,-4.02
CC(C)N1CCOCC2(CN(Cc3ccco3)CCO2)C1 (stereo unspecified),-0.00842,-5.48,2.81,4.65,-2.58,2.4,13.8,3.21,2.08,8.64,0.188
Cc1cnn(C2CCCN(C(=O)c3ccc(N(C)C)nn3)C2)c1 (stereo unspecified),-3.44,15.6,1.44,-3.44,-5.62,-2.85,-1.01,33.7,4.85,12.2,-8.48
Cc1ccc(CN2C[C@@H]3COC[C@H](C(=O)N4CCCCO4)[C@@H]3C2)o1,-1.82,13.3,7.57,2.5,1.57,-1.17,4.32,0.512,7.45,19.2,-3.93
c1ccc(-c2noc(CN3CCc4cncnc4C3)n2)nc1,-3.61,10.5,-27.7,10.3,8.65,1.92,9.02,-4.25,13.2,12.2,-10.6
O=C1CC(c2ccccc2)c2snc(C(=O)O)c2N1 (stereo unspecified),-3.07,6.67,-2.59,-2.64,2.95,20.9,29.4,1.29,3.17,7.69,-12
CC(C)c1nc(C2CCCN2CCc2ccncc2)no1 (stereo unspecified),-3.81,0,6.93,-0.839,-2.25,-0.356,13,27,2.91,-4.88,-0.507
COc1cccc(CN(C)C(=O)Nc2ccc3c(c2)OCCO3)c1,-0.723,18.4,-0.168,-10.2,0.0974,2.37,26.6,22.9,1.06,10.4,-8.52
Cc1nccc(CN2CCC(c3nnsc3S(C)(=O)=O)CC2)n1,-3.04,6.76,5.68,4.24,-3.75,-1.16,8.89,16.8,3.23,11.7,-12
COc1cccc(N2CCN(CC(O)c3ccc(C)cc3)CC2)c1 (stereo unspecified),-1.61,21.1,-2.12,-9.96,0.292,0,17,3.85,5.32,20.8,21
Cn1c(CN2CCOC(c3nc(C(C)(C)C)n[nH]3)C2)nnc1C1CC1 (stereo unspecified),-7.68,-26,-4.74,-20.2,7.35,-8.63,4.93,-6.09,3.81,18.8,-22.6
CC(C)NC(=O)NCCCc1cc(N)n(-c2ccccc2)n1,-2.64,5.48,-7.43,15.8,5.09,-6.82,24.8,14.3,5.38,17.5,-8.17
Cc1ccc(NC(=O)Nc2cnc(N3CCN(C)CC3)nc2)c(Cl)c1,-1.85,13,2.69,2.29,2.27,-5.81,5.22,6.92,6.35,11.5,-9.57
CCN(Cc1nc2c(cnn2C)c(=O)[nH]1)c1cccc(F)c1,-1.38,11.4,6.32,2.17,-2.36,-6.24,15.3,9.49,1.04,15.2,-15.7
CNCC(=O)N1CCCC(c2nccnc2Oc2cccc(F)c2)C1 (stereo unspecified),-7.42,10.7,10,-1.6,-3.74,-3.03,9.25,11.8,3.19,3.85,-4.73
O=S(=O)(CCNCc1cccc2c1OCCO2)N1CCOCC1,0.589,10.8,-8.76,1,-0.965,-0.476,9.14,24.3,5.82,4.88,-2.36
CC(C)C1CN(c2ncccn2)CCC(=O)N1Cc1ccc(F)cc1 (stereo unspecified),-4.22,6.94,-1.8,-3.12,-0.291,4.86,7.54,8.83,7.37,12.8,-3.01
Cc1nc2c(c(NC3CC3)n1)CCN(C(=O)C(C)(C)O)CC2,-2.61,10.8,2.64,-8.96,-4.99,-0.319,28,23.3,3.24,7.69,-1.94
O=C(COCc1ccccc1)N1CCCC(n2cncn2)C1 (stereo unspecified),-4.9,16.2,-5.92,0.0525,1.79,-2.4,7.57,11.4,6.4,18.5,-4.59
COc1c(CNCc2ccc(C(=O)NC3CC3)cc2)c(C)nn1C,-3.12,8.86,-1.46,6.83,-3.18,2.8,11,9.67,1.04,12.7,-6.42
Cc1cc(C(=O)N2CCN(C(=O)Cc3ccccn3)CC2)c(C)s1,-3.63,6.33,1.98,-0.00439,-1.54,-11,4.8,-10.2,7.29,7.59,5.75
